The record followed here is the supplement of paper PMC6555819.

In one assay the test system is RARb homodimer (NR concentration 270 nM). Nature of the assay: PBM binding z-score (relative to random genomic background probes); higher = stronger binding; sequences stand for … in GC…GCGATTGACAGCGTAGAATGAAGG
The procedure, abridged: (§1)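 Random background probes are the reference for binding z-scores. These scores derive from regression-normalized fluorescence on custom Agilent 4×180K protein-binding microarrays incubated 1 h with ligand-free nuclear receptor dimers. Binding was detected with antibodies against each partner (one per run).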
Turning to GCTCGCAGGACAAGGTCAGAGCTTTGTCCGTAGA, the PBM binding z-score stood at 2.58.

With ATCGAAAGGTAGAAGGTGAGTATACCCACCCGAA, the PBM binding z-score is 0.237.

Consider AGAACGAGGGCAATGAGTTGAAAGCACGGGTGGC, for which the PBM binding z-score turned out to be 1.14.

In the case of TTTCAAAGTTCAAAGGTAACGTAAGTATCCACAC, the PBM binding z-score was 3.87.

On to TAGCGTAGGTCATTGGGCCAGTATAGTACGCATC, for which the PBM binding z-score worked out at 2.8.

Turning to ATCTCTAGGTAACCAAGTTCAGTGGATGCCGAAC, the PBM binding z-score was determined as 1.38.

On to CCGAGTAGGTTCTGGGGCATTCAGGCAACGGTGA, for which the PBM binding z-score is 0.469.

As to ATATGTAGGTTAAGGGTCAGTCAGGTTGGTTCGC, the PBM binding z-score is 3.81.

CTTCCAAGGTCAGAGAGGTCAGTGAATGCCGAGT returned a PBM binding z-score of 5.27.

GCGACTGGGGCTAAGCAGGTTACCATAAGGTTGG gave a PBM binding z-score of 0.946.

The sequence TCTAACAGGCCAGAGGGTCACTCAAGAGGTACGG registered a PBM binding z-score of 3.05.

Regarding GCTAGCAGGCCAATTGGGTCACTCAATGACGGGC, the PBM binding z-score stood at 1.94.

Regarding ATCGAAAGGTCGTGATGTGAGTATACAGAAAGGC, the PBM binding z-score worked out at 2.33.

The sequence AGTCAAAGTTCAGGAGGAGGTAACGTAAAGCACG displayed a PBM binding z-score of 3.59.

Consider CAGCCTAGGTCAGGGCCACTATAGGAGGAACGTT, for which the PBM binding z-score came to 2.67.

The sequence ACTAGCAGGCTAAGTTTGGGTCACTCAAACAAAG showed a PBM binding z-score of 1.72.

ACAGTCAGGTGAGTGAAGGTAACTCAGCTGGACG returned a PBM binding z-score of -0.0774.

Another assay deals with RARg:RXRa (NR concentration 270 nM, RXRa partner concentration 90 nM). Described as above. The procedure, abridged:
as §1
In the case of TATGCTAGGTCAACGATGGTCAGCTAATCTGCTA, the PBM binding z-score was found to be 4.02.

Turning to AGATGTAGGTTACATCCGGGTCATTCAGGCTATG, the PBM binding z-score was 3.6.

With TCTATTAGTTGATTAGGACAACCGAAACAGCGGA, the PBM binding z-score was determined as 0.758.

For the sequence CTCTAAAGGTCGGTTGAGGTGAGTATACGGATAA, the PBM binding z-score stood at 3.06.

With CTGACTGGGGCAAAGGTTACCATACTCAGTACGA, the PBM binding z-score came to 3.83.

As for CCTAGCAGGCCAGAGTCACTCAAGCATTTCGCTT, the PBM binding z-score is -0.447.

In turn, GATACAGGGTCAGCTAGCGGCCAGAGTATGGAAA registered a PBM binding z-score of 6.02.

For CCTTACGGGTCACGAGGTTATTGCACGACGAGCG, the PBM binding z-score stood at 6.12.

TCGAGTAGGTTAGTCGGGGCATTGAGCCAACATA gave a PBM binding z-score of -0.11.

CCGACTGGGGCAAAGGTTCCCATACTCAGTACGA returned a PBM binding z-score of 0.839.

As for TGTCTAAGTTCAAAGGTAACGTAAGTATCCACAC, the PBM binding z-score amounted to 4.48.

GCATATCGGTAATACAAGGTGAAAGTCCGATTGT: the PBM binding z-score turned out to be 0.308.

Sequence TCTATTAGTTGAAGGGCAACCGTCGAGTCCGTTT registered a PBM binding z-score of 0.513.

As for CCGACTGGGGCAAAGGTTACCGTACTCAGTACGA, the PBM binding z-score came out at 3.44.

CCGACTGGAGCAAAGGTTACCATACTCAGTACGA: the PBM binding z-score was 1.89.

With ATCTCTAGGTAAGCCTCAGTTCAGTGAAGAACGC, the PBM binding z-score is 0.273.

Regarding GCCTACGGGTCAAAGGTTATAGCATGAATAGAAT, the PBM binding z-score worked out at 6.82.

For the sequence AGAATGAGGTTATACGTAGATCAGGGAAGAAAGT, the PBM binding z-score is 1.88.

On to ACTCGGAGGACAAAAGTCAGAGCTACGCCAGTGA, for which the PBM binding z-score turned out to be 0.411.

AGTCAAAGTTCGGGACGAGGTAACGTAAAGCACG returned a PBM binding z-score of 2.06.

The sequence CGAACTAGGTCATCCAGGACAGTGCATACATTGA had a PBM binding z-score of 4.04.

AGATCGAGGGCAATGAGTTGATAGCACGGGTGGC returned a PBM binding z-score of 0.862.

In the case of GCTCGCAGGACAAGGTCAGAGCTTTGTCCGTAGA, the PBM binding z-score is 2.71.

In turn, ATCGAAAGGTAGAAGGTGAGTATACCCACCCGAA yielded a PBM binding z-score of 0.633.

AGAACGAGGGCAATGAGTTGAAAGCACGGGTGGC showed a PBM binding z-score of 1.26.

TTTCAAAGTTCAAAGGTAACGTAAGTATCCACAC came in with a PBM binding z-score of 6.29.

Consider TAGCGTAGGTCATTGGGCCAGTATAGTACGCATC, for which the PBM binding z-score was 3.98.

In the case of ATCTCTAGGTAACCAAGTTCAGTGGATGCCGAAC, the PBM binding z-score came to 0.761.

For CCGAGTAGGTTCTGGGGCATTCAGGCAACGGTGA, the PBM binding z-score was -0.508.

In turn, ATATGTAGGTTAAGGGTCAGTCAGGTTGGTTCGC registered a PBM binding z-score of 4.01.

Take CTTCCAAGGTCAGAGAGGTCAGTGAATGCCGAGT: the PBM binding z-score came out at 6.1.

GCGACTGGGGCTAAGCAGGTTACCATAAGGTTGG showed a PBM binding z-score of 0.126.

As to TCTAACAGGCCAGAGGGTCACTCAAGAGGTACGG, the PBM binding z-score is 2.78.

GCTAGCAGGCCAATTGGGTCACTCAATGACGGGC came in with a PBM binding z-score of 1.01.

ATCGAAAGGTCGTGATGTGAGTATACAGAAAGGC: the PBM binding z-score stood at 3.91.

For AGTCAAAGTTCAGGAGGAGGTAACGTAAAGCACG, the PBM binding z-score is 5.4.

In turn, CAGCCTAGGTCAGGGCCACTATAGGAGGAACGTT yielded a PBM binding z-score of 3.08.

For ACTAGCAGGCTAAGTTTGGGTCACTCAAACAAAG, the PBM binding z-score was 0.94.

ACAGTCAGGTGAGTGAAGGTAACTCAGCTGGACG: the PBM binding z-score turned out to be 0.2.

Another assay has as its system RARg homodimer (NR concentration 270 nM). Described as above. The procedure, abridged: as §1
As to TATGCTAGGTCAACGATGGTCAGCTAATCTGCTA, the PBM binding z-score amounted to 4.8.

Sequence AGATGTAGGTTACATCCGGGTCATTCAGGCTATG had a PBM binding z-score of 2.14.

On to TCTATTAGTTGATTAGGACAACCGAAACAGCGGA, for which the PBM binding z-score was found to be 0.926.

With CTCTAAAGGTCGGTTGAGGTGAGTATACGGATAA, the PBM binding z-score is 3.15.

CTGACTGGGGCAAAGGTTACCATACTCAGTACGA displayed a PBM binding z-score of 2.21.

The sequence CCTAGCAGGCCAGAGTCACTCAAGCATTTCGCTT yielded a PBM binding z-score of -0.706.

The sequence GATACAGGGTCAGCTAGCGGCCAGAGTATGGAAA returned a PBM binding z-score of 4.62.

With CCTTACGGGTCACGAGGTTATTGCACGACGAGCG, the PBM binding z-score worked out at 5.46.

Sequence TCGAGTAGGTTAGTCGGGGCATTGAGCCAACATA showed a PBM binding z-score of 0.0255.

In turn, CCGACTGGGGCAAAGGTTCCCATACTCAGTACGA came in with a PBM binding z-score of 0.494.

As to TGTCTAAGTTCAAAGGTAACGTAAGTATCCACAC, the PBM binding z-score is 3.63.

In turn, GCATATCGGTAATACAAGGTGAAAGTCCGATTGT registered a PBM binding z-score of 0.268.

TCTATTAGTTGAAGGGCAACCGTCGAGTCCGTTT: the PBM binding z-score turned out to be 0.573.

On to CCGACTGGGGCAAAGGTTACCGTACTCAGTACGA, for which the PBM binding z-score turned out to be 1.64.

The sequence CCGACTGGAGCAAAGGTTACCATACTCAGTACGA came in with a PBM binding z-score of 1.29.

As to ATCTCTAGGTAAGCCTCAGTTCAGTGAAGAACGC, the PBM binding z-score came out at 0.0936.

GCCTACGGGTCAAAGGTTATAGCATGAATAGAAT returned a PBM binding z-score of 4.24.

Consider AGAATGAGGTTATACGTAGATCAGGGAAGAAAGT, for which the PBM binding z-score was determined as 1.24.

Sequence ACTCGGAGGACAAAAGTCAGAGCTACGCCAGTGA showed a PBM binding z-score of 0.784.

As to AGTCAAAGTTCGGGACGAGGTAACGTAAAGCACG, the PBM binding z-score was 1.49.

CGAACTAGGTCATCCAGGACAGTGCATACATTGA yielded a PBM binding z-score of 4.52.

Sequence AGATCGAGGGCAATGAGTTGATAGCACGGGTGGC had a PBM binding z-score of 1.38.

In the case of GCTCGCAGGACAAGGTCAGAGCTTTGTCCGTAGA, the PBM binding z-score was found to be 2.74.

The sequence ATCGAAAGGTAGAAGGTGAGTATACCCACCCGAA had a PBM binding z-score of 0.664.

Regarding AGAACGAGGGCAATGAGTTGAAAGCACGGGTGGC, the PBM binding z-score was 1.51.

In turn, TTTCAAAGTTCAAAGGTAACGTAAGTATCCACAC gave a PBM binding z-score of 5.88.

Turning to TAGCGTAGGTCATTGGGCCAGTATAGTACGCATC, the PBM binding z-score is 4.08.

Regarding ATCTCTAGGTAACCAAGTTCAGTGGATGCCGAAC, the PBM binding z-score was 0.959.

The sequence CCGAGTAGGTTCTGGGGCATTCAGGCAACGGTGA returned a PBM binding z-score of -0.495.

ATATGTAGGTTAAGGGTCAGTCAGGTTGGTTCGC showed a PBM binding z-score of 3.14.

The sequence CTTCCAAGGTCAGAGAGGTCAGTGAATGCCGAGT had a PBM binding z-score of 7.29.

GCGACTGGGGCTAAGCAGGTTACCATAAGGTTGG returned a PBM binding z-score of 0.179.

Turning to TCTAACAGGCCAGAGGGTCACTCAAGAGGTACGG, the PBM binding z-score worked out at 2.14.

Sequence GCTAGCAGGCCAATTGGGTCACTCAATGACGGGC registered a PBM binding z-score of 1.15.

ATCGAAAGGTCGTGATGTGAGTATACAGAAAGGC showed a PBM binding z-score of 3.35.

With AGTCAAAGTTCAGGAGGAGGTAACGTAAAGCACG, the PBM binding z-score came out at 4.92.

Sequence CAGCCTAGGTCAGGGCCACTATAGGAGGAACGTT displayed a PBM binding z-score of 3.7.

Turning to ACTAGCAGGCTAAGTTTGGGTCACTCAAACAAAG, the PBM binding z-score is 0.818.

Sequence ACAGTCAGGTGAGTGAAGGTAACTCAGCTGGACG registered a PBM binding z-score of 0.617.
